Measured values reported in PubChem BioAssay (Tox21).
Records with an inconclusive call do not appear. Calls of active or inactive are those of the source. The call rests on the fitted dose curve; in most records, active means well fitted cell-killing curve with a large enough effect in the repeat runs; inconclusive means weak or mixed curves, or effect the other way; inactive means flat fitted curve, though single readings scatter.

Experiment: qHTS assay to identify small molecule antagonists of the retinoid acid receptor (RAR) signaling pathway - cell viability counter screen (AID 1159551); further: nearly all actives have a fitted effect of over 35% in size
Settings: C3RL4 cells viability, ATP luminescence (CellTiter-Glo), 6 h; series mostly up to 92.4 µM
Source text: U.S. Tox21 Program National Center for Advancing Translational Sciences [NCATS] NIH Chemical Genomics Center [NCGC] U.S. Environmental Protection Agency [EPA] National Institutes of Environmental Health Sciences [NIEHS] National Toxicology Program [NTP] U.S. Food and Drug Administration [FDA] Tox21 Assay Overview: All-trans Retinoic acid (atRA) is the potent natural metabolite of retinol and plays an important role in normal embryonic development and maintenance of cellular phenotype in adult animals. atRA is the activating ligand for the retinoic acid receptors (RARs) which form heterodimers with retinoid X receptors (RXRs) on the retinoic acid response element (RARE). Through activation of the RAR/RXRs nuclear receptors, atRA regulates the transcription of a large number of protein-coding genes and regulatory RNAs. Intracellular levels of atRA are controlled by the retinol signaling pathway (RSP) that regulates the biosynthesis and catabolism of atRA to maintain physiological levels. Chemicals that interfere with the RSP can cause abnormal intracellular levels of atRA and therefore are potential developmental toxicants. To assess compounds for the potential adverse effect on embryonic development through interfering with retinol signaling, a cell-based RARE luciferase reporter gene assay was used. C3RL4 cell line (OARSA/CFSAN/FDA, Laurel, MD) was used to screen Tox21 10K compound library for identifying inhibitors of the RSP. Also cytotoxicity was assessed by determining the viability of cells based on the quantitation of ATP.
Tox21 Assay Protocol Summary: C3RL4 cells were seeded at 1,000/well in 4 uL of assay medium into white solid 1,536-well tissue culture plates (Greiner Bio-One North America Inc. Monroe, NC) using a Multidrop Combi (Thermo Scientific, Waltham, MA) dispenser. After incubation at 37 C and 5% CO2 for an overnight, 23 nL of compounds dissolved in DMSO, positive control or DMSO only were transferred by a Pintool station (Kalypsys, San Diego, CA). One ul of 1 uM (final concentration) of Retinol was added right after the compound addition by using a Flying Reagent Dispenser (FRD) (Aurora Discovery, San Diego, CA). After 6 hr incubation at 37 C and 5% CO2, 5 uL of CellTiter-Glo reagent (Promega Corporation, Madison, WI) was added to each assay plate using an FRD. Luminescence was quantified on a ViewLux plate reader (PerkinElmer, Waltham, MA) after 30 min incubation at room temperature.
On the % scale 0 is the no-effect control and ±100 the full control effect.

SMILES	outcome	activity change, negative = cytotoxicity
COc1ccc(/C=N/NC(=O)c2ccncc2)cc1OC	inactive	–
COc1ccc(OC)c(NC(=O)CC(C)=O)c1	inactive	–
CC(=O)OC[C@H]1O[C@@H](OC(C)=O)[C@H](OC(C)=O)[C@@H]1OC(C)=O	inactive	–
NS(=O)(=O)c1ccc(Cl)c(S(N)(=O)=O)c1	inactive	–
CCC1COC(=O)O1 (stereo not given)	inactive	–
CC(=O)c1ccc(OCC(=O)N2CCCCC2)cc1	inactive	–
CN(C1CCCCC1)S(=O)(=O)c1ccccc1N	inactive	–
CCC(C)(CCC(C)C)C(=O)[O-].CCC(C)(CCC(C)C)C(=O)[O-].[Zn+2] (stereo not given)	inactive	–
CCOC(=O)C(=O)c1csc(NC=O)n1	inactive	–
CC(=O)OCCCc1ccccc1	inactive	–
O=S(=O)(O)c1cc(O)ccc1O	inactive	–
CCNC(=O)/C=C/c1cccc(Br)c1	inactive	–
CN=C(NC#N)NCCSCc1csc(N=C(N)N)n1	inactive	–
C=C(C)C(=O)OCCCCCCOC(=O)C(=C)C	inactive	–
COc1ccc(NS(=O)(=O)c2ccc(N)cc2)nn1	inactive	–
CC(C)SCc1ccco1	inactive	–
CCCCCCCCCCC	inactive	–
CCCCOC(=O)C(C)OC(=O)CCC (stereo not given)	inactive	–
CC(=O)N1CCN(c2ccc(O)cc2)CC1	inactive	–
NCCc1ccn[nH]1	inactive	–

SMILES	outcome	activity change, negative = cytotoxicity
CCCCCN(CCCOC)C(=O)C(CCC(=O)O)NC(=O)c1ccc(Cl)c(Cl)c1 (stereo not given)	inactive	–
CCCCCCCCCOCC1CO1 (stereo not given)	inactive	–
Cc1oc(=O)oc1CN1CCN(c2cc3c(cc2F)c(=O)c(C(=O)O)c2n3C(C)S2)CC1 (stereo not given)	inactive	–
CCN(CC)C(=O)C1CN2CCc3cc(OC)c(OC)cc3C2CC1OC(C)=O (stereo not given)	inactive	–
CCCC(C)CC (stereo not given)	inactive	–
CC(C)COC(=O)/C=C/c1ccccc1	inactive	–
CC(C)=CC(C)(C)C	inactive	–
Oc1ccccc1Cc1ccccc1O	inactive	–
CC(C)(c1ccc(Oc2ccc3c(c2)C(=O)OC3=O)cc1)c1ccc(Oc2ccc3c(c2)C(=O)OC3=O)cc1	inactive	–
Cc1nc2ccccc2c(=O)o1	inactive	–
CC(C)COC(=O)CC(C(=O)OCC(C)C)S(=O)(=O)O (stereo not given)	inactive	–
NC(=O)NNC(N)=O	inactive	–
O=S(=O)(O)SSS(=O)(=O)O	inactive	–
COC(/C=C(\C)CCC=C(C)C)OC	inactive	–
O=CO	–	2.98% [at 8.39 µM] (inactive)
O=C(O)C(=O)Nc1cccc(-c2nn[nH]n2)c1	inactive	–
COc1cc2c3cc1Oc1cc(ccc1O)C[C@@H]1c4c(cc(OC)c(O)c4Oc4ccc(cc4)C[C@@H]3N(C)CC2)CC[N+]1(C)C	inactive	–
OCCCCCCCl	inactive	–
CC(=O)c1ccc2c(c1)CCCC2	inactive	–
CCCCCCCC/C=C\CCCCCCCC(=O)OC[C@@H](O)[C@H]1OC[C@H](O)[C@H]1O	inactive	–
